Inconclusive results are not listed. Entries that show only a call come without a potency. Unmarked numbers belong to inactive results. The source made the active and inactive calls. Calls come from the whole dose curve; as a rule, active = well fitted cell-killing curve with a large enough effect; inconclusive = small, poorly fitted or top-dose-only effect, or effect the other way; inactive = flat fitted curve, though single readings scatter. Where a SMILES comes first, the peptide text is derived from it. [ ]: non-standard residue; d: D form. 2Abz = Nc1ccccc1C(=O)O

For the test, the system named is C33A. Description: Primary qHTS to identify gynecologic anti-cancer compounds using libraries of approved drugs and bioactive compounds (AID 1345084). Note: nearly all actives have a fitted effect of over 55% in size. As to conditions: Gynecologic cancer cell panel viability, ATPlite luminescence, 48 h; series mostly up to 57.5 µM. The method, boiled down:
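Measured: luminescence after ATPlite addition (15 min, RT). Exposure: 48 h, 37 C, 5% CO2.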
Background: qHTS replaces the single test concentration by a dilution series.
Consider `CC(=O)O[C@H](C[C@@H](C)[C@H]1C(=O)[C@H](O)[C@@]2(C)[C@@H]3CCC4C(C)(C)[C@@H](O[C@@H]5OC[C@H](O)[C@H](O)[C@H]5O)CC[C@@]45C[C@@]35CC[C@]12C)[C@@H]1OC1(C)C` (stereo partly specified), for which the Potency entry is “inactive”.

As to `CC1OC(OC2C(C)OC(OC3C(OC(=O)/C=C/c4ccc(O)cc4)C(CO)OC(OC4(COC(=O)/C=C/c5ccc(O)cc5)OC(CO)C(O)C4O)C3OC3OCC(O)(CO)C3O)C(O)C2O)C(O)C(O)C1O` (stereo unspecified), the activity change, negative = cytotoxicity is 4.08% [at 11.6 µM].

Regarding `CC(/C=C/[C@]1(O)[C@@]2(C)CO[C@@]1(C)C[C@@H](O)C2)=C\C(=O)O[C@@H]1O[C@H](CO)[C@@H](O)[C@H](O)[C@H]1O`, the Potency result is “inactive”.

Regarding `C=C1C(=O)OC2CC(C)=C(C(C)CCCO[C@@H]3O[C@H](CO)[C@@H](O)[C@H](O)[C@H]3O)C(O)C12` (stereo partly specified), the Potency result is “inactive”.

In the case of `O=C(O[C@H]1[C@@H]2C[C@@H]3OC[C@@](O)([C@H]2[C@H](O[C@@H]2O[C@H](CO)[C@@H](O)[C@H](O)[C@H]2O)O3)[C@@H]1O)c1ccccc1`, the Potency result is “inactive”.

For the compound `CC(=O)c1c(C)cc(O)cc1O[C@@H]1O[C@H](CO)[C@@H](O)[C@H](O)[C@H]1O`, the Potency entry was “inactive”.

In the case of `CC1CCC(=O)CC(O)C(O)CC(=O)O1` (stereo unspecified), the Potency entry is “inactive”.

For `CC1(C)CC2C(O)C3=C(CC(C)(O)C2C1)C(=O)OC3O` (stereo unspecified), the Potency result was “inactive”.

In the case of `CC[C@H](/C=C/[C@@H](C)[C@H]1CC[C@H]2[C@@H]3CC=C4C[C@@H](O)CC[C@]4(C)[C@H]3CC[C@]12C)C(C)C`, the activity change, negative = cytotoxicity was 8.42% [at 6.55 µM].

`CC(=O)O[C@H]1[C@H](C)[C@@H](O)[C@H]2[C@@H]1C=C(C(=O)O)[C@H]1C[C@@H]3[C@H]([C@H]21)[C@H]1C(=O)O[C@@H]2CC[C@@]3(C)O[C@]1(O)[C@@H]2C`: the Potency entry is “inactive”.

For `CC(=O)OC(CSC1CCC(=O)OC(C)CCC(=O)C1)C(=O)O` (stereo unspecified), the Potency entry was “inactive”.

In the case of `CC(/C=C/C1(O)C(C)CC(O)CC1(C)C)OC1OC(CO)C(O)C(O)C1O` (stereo unspecified), the Potency result was “inactive”.

On to `CC(=O)N[C@H]1CCN(c2ccc(C3=NOC(CN[S+](=O)([O-])C(C)C)C3)cc2F)C1` (stereo partly specified), for which the Potency entry was “inactive”.

With `CC1CCC2C(C)(C)C(O)CCC2(C)C12Cc1c(O)cc3c(c1O2)C(N)=NC3` (stereo unspecified), the Potency entry is “inactive”.

In the case of `CNC(=O)Nc1ccc(OC)c(NC(=O)NC(=O)c2cc(F)c(F)cc2Cl)c1`, the Potency result was “inactive”.

As for `CCCC(N[C@@H](C)C(=O)N1[C@H](C(=O)O)C[C@@H]2CCCC[C@@H]21)C(=O)OCC` (stereo partly specified), the Potency entry was “inactive”.

Take `C/C=C(\C)C(=O)O[C@@H](C)[C@H]1CC[C@]2(O)C3CCC4C[C@@H](OC5CC(OC)C(OC6CC(OC)C(OC7CC(OC)C(OC8OC(C)C(OC9OC(CO)C(O)C(O)C9O)C(OC)C8O)C(C)O7)C(C)O6)C(C)O5)CC[C@]4(C)C3[C@H](O)[C@@H](O)[C@]12C` (stereo partly specified): the activity change, negative = cytotoxicity was 19.4% [at 6.55 µM].

As to `CC1OC(O[C@H]2[C@@H](O)C[C@@]3(C)C([C@H](O)C[C@]4(C)C3CC=C3C5CC(C)(C)CC[C@]5(C(=O)OC5OC(CO)C(O)C(O)C5OC5OCC(OC6OCC(OC7OCC(O)C(O)C7O)C(O)C6O)C(OC6OCC(O)(CO)C6O)C5O)CC[C@]34C)[C@]2(C)CO)C(O)C(O)C1O` (stereo partly specified), the activity change, negative = cytotoxicity was 4.56% [at 6.55 µM].

Regarding `CCC(=O)N[C@@H]1Cc2ccccc2[C@H](c2ccccc2)C1`, the Potency entry was “inactive”.

On to `CCC(C)C1NC(=O)C2CCCN2C(=O)C(C(C)C)NC(=O)c2ccccc2NC(=O)C(Cc2ccc(O)cc2)NC(=O)C(C)NC(=O)C(C(C)O)NC1=O` (stereo unspecified) (cyclo([2Abz]VPITAY); configuration not given here), for which the Potency entry is “inactive”.

In the case of `C=C1CCC2C(C)(C(=O)O)CC(O)CC2(C)C1CC/C(C)=C/C(=O)O` (stereo unspecified), the Potency entry was “inactive”.

With `COc1cc([C@@H]2Oc3c(OC)cc(CCCO)cc3[C@@H]2CO[C@@H]2O[C@H](CO)[C@@H](O)[C@H](O)[C@H]2O)ccc1O`, the Potency entry was “inactive”.

On to `COc1cccc(-c2ccc([C@@H](Oc3cc(-c4ccc(C[C@H](N)C(=O)O)cc4)nc(N)n3)C(F)(F)F)cc2)c1`, for which the Potency result is “inactive”.

Consider `CCNC(=O)CCC/C=C\C[C@@H]1[C@@H](/C=C/C(O)CCc2ccccc2)[C@@H](O)C[C@@H]1O` (stereo partly specified), for which the Potency entry was “inactive”.

For `Cc1[nH]cnc1C1CCN(c2nc3cccc4c3n2CCC4=O)CC1`, the Potency entry was “inactive”.

As to `C=C(C)[C@@H](C)[C@H]1O[C@]23C[C@]4(CO2)C(CCC2[C@@]5(C)CC[C@H](O[C@@H]6OC[C@H](O)[C@H](O[C@@H]7O[C@H](CO)[C@@H](O)[C@H](O)[C@H]7O)[C@H]6O[C@@H]6O[C@@H](CO)[C@H](O)[C@H]6O)C(C)(C)C5CC[C@]24C)C3[C@@](C)(O)[C@@H]1OC(C)=O` (stereo partly specified), the activity change, negative = cytotoxicity is 0.663% [at 11.6 µM].
